# Bioassay records from PubChem.
# TGFb SMAD3 inh: TGF-b pathway inhibition; HepG2 CAGA-GFP TGF-b/SMAD3 reporter, GFP fluorescence, 18 h; TGF-beta stimulated, 500 pg/mL final; Potency, µM (top dose mostly 46.1 µM), for the others: top-dose activity, negative = inhibition, most hits filed as inhibitors; 410,000 compounds, 1.2% hits; also: % is scaled to controls: 0 for no effect and ±100 for the full control effect; nearly all actives have a fitted effect of over 65% in size
#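 GFP signal (ex488/em500-530) from TGF-beta-stimulated HEPG2 CAGA-GFP cells, 500 pg/mL final, 18 h at 37 degrees C in DMEM plus 1% FBS, normalized to unstimulated and DMSO-stimulated controls.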
# HT1080-NT tox: kills 2HG-producing HT-1080-NT fibrosarcoma cells; HT-1080-NT fibrosarcoma viability, CellTiter-Glo ATP luminescence, 48 h; Potency, µM (highest dose often 46.1 µM), for the others: at the top dose activity, negative = less viability, most hits filed as cytotoxic; 360,000 compounds, 1.6% hits; AID 686970;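 also: NT is the 2HG producing partner of a matched IDH1 knockdown line; 0% = DMSO-treated cells and -100% = media-only wells without cells; nearly all actives have a fitted effect of over 55% in size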
#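 HT-1080-NT; 750 cells/well; 5% FBS RPMI; 48 h compound, 37 degrees C; CellTiter-Glo luminescence; curve fitting and curve-class assignment.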
# DT40 TDP1 no CPT: qHTS for Inhibitors of human tyrosyl-DNA phosphodiesterase 1 (TDP1): qHTS in cells in absence of CPT; Potency, µM (doses to about 46.2 µM), inactives show at the top dose activity change, negative = growth inhibition, hits mostly inhibitors; 420,000 compounds, 15% hits; DT40 Tdp1-/- hTDP1 cells, no CPT, ATP luminescence, 48 h; also: % is scaled to controls: 0 for no effect and ±100 for the full control effect; nearly all actives have a fitted effect of over 55% in size
#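 Compound effects on proliferation are scored in DT40 Tdp1-/-;hTDP1 cells in the absence of CPT. ATP levels (CellTiter-Glo luminescence) are recorded after a ≥48 hr, 37 °C incubation.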
# HT1080 IDH1KD tx: kills HT-1080 cells with IDH1 knockdown; AID 686971; HT-1080 IDH1 knockdown viability, ATP luminescence, 48 h; Potency, µM (doses to about 46.1 µM), for inactives: at the highest dose activity, negative = toxicity, hits mostly cytotoxic; 360,000 compounds, 2% hits;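 also: 0% = DMSO wells and -100% = cell-free medium wells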
#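 % activity derives from luminescence (CellTiter-Glo), normalised to DMSO and no-cell wells. HT-1080-IDH1KD cells, 750/well, had 48 h compound exposure at 37 °C.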
# HepG2 tox: HepG2 cytotoxicity, counter-screen for TGF-b inhibitors; HepG2 CAGA-GFP viability, ATP luminescence, 18 h; Potency, µM (titrated, usually from 46.1 µM), for inactives: at the top dose activity change, negative = cytotoxicity, actives largely listed as cytotoxic; 410,000 compounds, 0.76% hits
#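 CellTiter-Glo luminescence gave cytotoxicity after 18 hours at 37 degrees C. The cells were HepG2 CAGA-GFP in 1% FBS DMEM, stimulated with 500 pg/mL TGF-beta after compound addition. %Activity was normalised to no-cell wells (complete cell-killing) and DMSO (no toxicity), and curves were fitted and classified.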
# DT40 TDP1 CPT: growth inhibition of DT40 Tdp1-/-;hTDP1 cells with camptothecin (screen for TDP1 inhibitors) | chicken DT40 Tdp1-/-;hTDP1 cells + 20 nM CPT, ATP luminescence, 48 h | Potency, µM (top dose mostly 46.2 µM), for inactives: top-dose activity change, negative = growth inhibition, actives largely listed as inhibitors | 420,000 compounds, 12% hits | AID 686979; also: % is scaled to controls: 0 for no effect and ±100 for the full control effect; nearly all actives have a fitted effect of over 55% in size
#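 Chicken DT40 Tdp1-/- cells complemented with human TDP1, 400 cells/well, exposed to compounds plus 20 nM camptothecin for at least 48 h at 37 C; viability read as ATP content by CellTiter-Glo luminescence.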
# The depositor's hits bear a star; u = inconclusive; x = no result given; ! = a repeat was not active; [ ] = dose if it differs, or a comment. Most compounds without a hit are left out; they make up all but 17% or so of the library. Calls follow the shape of the dose curve; as a rule, active = well fitted curve in the direction sought with a large enough effect; inconclusive = small, poorly fitted or top-dose-only effect, or another doubt; inactive = no such curve, though single readings can be large; an effect the other way counts as inactive or inconclusive. Potency is read from the fitted curve at half-maximal effect.
SMILES,TGFb SMAD3 inh,HT1080-NT tox,DT40 TDP1 no CPT,HT1080 IDH1KD tx,HepG2 tox,DT40 TDP1 CPT
CN(C)CCN(Cc1cccs1)c1ccccn1,8%,-13%,24µM*!,-16%,3%,u
Cc1ccc(CN2CCN(C(=O)c3cccc4ccccc34)CC2)cc1,u,-1%,23µM*,-8%,-30%,u
CCOc1ccc(OCC)c(NS(=O)(=O)c2cc(Br)cc3c2N(C(C)=O)C(C)C3)c1 (stereo unspecified),u,x,13µM*,x,-25%,u
COC(=O)C1=C(C)N(CCCCCC(=O)O)C(=O)NC1c1ccccc1 (stereo unspecified),-1%,14%,-2%,11%,-27%,5%
O=C(NCc1ccco1)c1cnn2c1NC(c1ccc(Br)cc1)CC2C(F)(F)F (stereo unspecified),u,u,4.1µM*,u,0%,4.1µM*
COc1ccc(S(=O)(=O)N2c3ccccc3OCC2C)cc1 (stereo unspecified),u,0.65µM*,0.82µM*,0.65µM*,-2%,0.58µM*
FC(F)(F)c1cnc(NNC(=S)Nc2ccc(Cl)cc2)c(Cl)c1,2.8µM*,u,13µM*,u,-62%,10µM*
N/C(=N\OC(=O)COc1ccccc1)c1cccnc1,19%,14%,-11%,12%,1%,-24%
CC1=C(C(=O)Nc2cccc(C(=O)N3CCC(C(N)=O)CC3)c2)SCCO1,-3%,3%,2%,3%,-4%,-2%
CC1CCCCN1S(=O)(=O)c1ccc(N(C(=O)c2cnccn2)C(C(=O)NC2CCCC2)c2cccs2)cc1 (stereo unspecified),-16%,2%,21µM*,2%,16%,u
S=C(Nc1ccccc1)Nc1ccc(OCc2ccc(Cl)cc2Cl)cc1,-24%,-10%,u,-11%,-6%,18µM*
CCCCCc1c(-c2ccccc2)ncn1CCc1ccccc1OC,x,u,15µM*,u,x,23µM*
Cc1ccc(C2c3[nH]c4ccccc4c3C[C@H]3C(=O)N(c4ccccc4C(=O)N4CCC(C(=O)O)CC4)C(=O)N23)cc1 (stereo partly specified),3%,-10%,-7%,4%,7%,2%
CCCCC(CC)CNC(=O)c1ncn[nH]1 (stereo unspecified),-1%,0%,-10%,7%,0%,0%
O=S(=O)(c1ccc(Cl)cc1)c1nc(-c2cccs2)oc1SCc1ccc(F)cc1,6%,x,u,x,-1%,21µM*
CCc1ccc(CN(Cc2ccco2)c2cnc(S(C)(=O)=O)nc2C(=O)Nc2c(C)cccc2C)cc1,u,x,18µM*,x,-29%,16µM*
COc1cc(C(=O)NCC2(N(C)C)CCCCC2)ccc1OCc1ccccc1,10%,u,u,9.2µM*,-25%,9%
CC(OC(=O)Cc1ccc(Cl)cc1)C(=O)NC1CCCCC1C (stereo unspecified),-14%,8%,-12%,17%,-4%,-17%
COc1ccc(N2CCN(CC(O)COc3ccc(F)cc3)CC2)cc1 (stereo unspecified),-17%,1%,-13%,2%,-1%,u
CC(=O)N1CCc2c(sc(NC(=O)CSc3ccc(F)cc3)c2-c2nc3ccccc3s2)C1,u,x,9.2µM*,x,-20%,12µM*
COc1ccc(C2=NN(C(=O)CSc3nc4ccccc4s3)C(c3ccc(F)cc3)C2)cc1 (stereo unspecified),0%,-6%,u,-5%,-14%,21µM*
CCCCC[C@H]1CN(Cc2ccc(OC)cc2)C(=O)[C@@H]1CC(=O)NCc1ccccc1,u,-12%,11µM*,-6%,-67%,12µM*
COc1cc(OC)cc(C(=O)NC2CCN(CC(=O)Nc3cccc4ccccc34)CC2)c1,2%,-8%,-30%,-18%,2%,-3%
CC(C)C(=O)N1CCN(c2cc(N3CCN(C)CC3)c(F)cc2[N+](=O)[O-])CC1,-18%,7%,-1%,2%,-1%,1%
O=C(NCc1ccccc1)c1n[nH]nc1-c1ccccc1O,-5%,5%,-16%,-7%,-20%,-15%
SMILES,TGFb SMAD3 inh,HT1080-NT tox,DT40 TDP1 no CPT,HT1080 IDH1KD tx,HepG2 tox,DT40 TDP1 CPT
CC(C)C(=O)NC(=S)/C=C1/N(C)c2ccccc2C1(C)C,u,0%,8.2µM*,u,-27%,18µM*
NC(Cc1ccc(Cl)cc1)c1csc(Nc2ccc(C(=O)c3ccccc3)cc2)n1 (stereo unspecified),11µM*,u,21µM*,u,10µM*,21µM*
CCC(=O)NC(c1ccccc1)c1c(O)ccc2ccccc12 (stereo unspecified),-16%,19%,1%,21%,-17%,-17%
Cc1ccsc1C(=O)N(Cc1cc2cc3c(cc2nc1N1CCOCC1)CCC3)CC1CCCO1 (stereo unspecified),x,x,-3%,x,x,-10%[9.04 µM]
CC(=O)c1c(C)oc2ccc(N(C(=O)c3ccncc3)S(=O)(=O)c3ccc(C)cc3C)cc12,-4%,x,x,x,-23%,x
CC(C)C[C@@H](CN)NC(=O)c1nc[nH]c1C(=O)N[C@@H](C)C(=O)CNC[C@H](C)NC(=O)c1nc[nH]c1C(=O)N[C@@H](CC(=O)O)C(=O)O,-10%,15%,-6%,0%,3%,0%
CC1=NNC(=O)C1CCC(=O)N/N=C/C(Br)=C/c1ccccc1 (stereo unspecified),-20%,2%,2.1µM*,2%,7%,2.9µM*
CC(=O)Nc1sc2c(c1-c1nc3ccccc3s1)CCN(C(C)C)C2,u,12µM*,2.6µM*,12µM*,-29%,2.3µM*
COc1ccc(CCNc2ccc(C(CC(N)=O)NC(=O)c3ccc(Br)cc3)cc2[N+](=O)[O-])cc1 (stereo unspecified),u,u,16µM*,2%,-81%,23µM*
Cc1cccc(-c2cc(C(=O)Nc3ccncc3)c3ccccc3n2)c1,-19%,u,u,u,-7%,u
CCCc1nc2ccccc2c(=O)n1NC(=O)c1c(O)c2cccc3c2n(c1=O)CCC3,-4%,12%,16µM*,2%,-6%,u
